Source: PubChem BioAssay (Tox21)
Active and inactive are the calls of the source. The call rests on the fitted dose curve; in most records, active means well fitted curve in the direction sought with a large enough effect in the repeat runs; inconclusive means weak or mixed curves; inactive means flat fitted curve, though single readings scatter.

experiment: qHTS assay to test for compound auto fluorescence at 460 nm (blue) in HEK293 cell free culture (AID 720681); conditions: cell-free medium, autofluorescence 405/460 nm (blue); series mostly up to 46 µM; fluorescence, % of fluorescent control: at the top concentration
Procedure, shortened: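 Compounds were added to cell-free DMEM with 10% FBS and fluorescence read directly. The blue channel used 405 nm excitation and 460 nm emission, with triamterene as the reference fluorophore.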
On the % scale 0 is the no-effect control and ±100 the full control effect.

| Structure (SMILES) | fluorescence, % of fluorescent control | Potency |
| --- | --- | --- |
| CC1(C)S[C@@H]2[C@H](NC(=O)C3(N)CCCCC3)C(=O)N2[C@H]1C(=O)O | -0.0472% (inactive) | – |
| CC[C@]1(O)CC2CN(CCc3c([nH]c4ccccc34)[C@@](C(=O)OC)(c3cc4c(cc3OC)N(C)[C@H]3[C@@](O)(C(N)=O)[C@H](O)[C@]5(CC)C=CCN6CC[C@]43[C@@H]65)C2)C1 (some centres undefined) | 0.0911% (inactive) | – |
| CC(=O)Nc1ccc(NC(=S)NC(=O)c2ccc(C(C)(C)C)cc2)cc1 | 0.0098% (inactive) | – |
| CO[C@H]1O[C@@H]2O[C@@]3(C)CC[C@H]4[C@H](C)CC[C@@H]([C@H]1C)[C@@]24OO3 | 0.0049% (inactive) | – |
| OC(CN1CCCCC1)c1cc(-c2ccccc2)on1 (centres undefined) | 0.0634% (inactive) | – |
| CC(C)(C)C1(O)CCN2CC3c4ccccc4CCc4cccc(c43)C2C1 (centres undefined) | 0.125% (inactive) | – |
| NC[C@@H]1O[C@H](O[C@H]2[C@@H](O)[C@H](O[C@@H]3[C@@H](O)[C@H](N)C[C@H](N)[C@H]3O[C@H]3O[C@H](CO)[C@@H](O)[C@H](O)[C@H]3N)O[C@@H]2CO)[C@H](N)[C@@H](O)[C@@H]1O | -0.0166% (inactive) | – |
| CN(C)c1ccc(C(=C2C=CC(=[N+](C)C)C=C2)c2c(O)c(S(=O)(=O)[O-])cc3cc(S(=O)(=O)O)ccc23)cc1 | -0.0095% (inactive) | – |
| CCN(CC)CCOC(=O)c1ccc(N)cc1Cl | 0.264% (inactive) | – |
| CCCCCCCCCCCCCCCCCC(=O)[O][Al] | -0.0845% (inactive) | – |
| CCC(C)[C@H]1O[C@]2(C=C[C@@H]1C)C[C@@H]1C[C@@H](C/C=C(\C)[C@@H](O[C@H]3C[C@H](OC)[C@@H](O[C@H]4C[C@H](OC)[C@H](NC(C)=O)[C@H](C)O4)[C@H](C)O3)[C@@H](C)/C=C/C=C3\CO[C@@H]4[C@H](O)C(C)=C[C@@H](C(=O)O1)[C@]34O)O2 (some centres undefined) | – | inactive |
| CC(C)NCC(O)COc1ccccc1-n1cccc1 (centres undefined) | 0.145% (inactive) | – |
| CC(C)(C)NC(=O)[C@H]1CC[C@H]2[C@@H]3CC=C4C=C(C(=O)O)CC[C@]4(C)[C@H]3CC[C@]12C | 0.429% (inactive) | – |
| CC1=C(/C=C/C(C)=C/C=C/C(C)=C/C=C/C=C(C)/C=C/C=C(C)/C=C/C2=C(C)C(=O)CCC2(C)C)C(C)(C)CCC1=O | -0.0353% (inactive) | – |
| CCOC(=O)c1cc(-c2ccccc2)nc2ccc(C)cc12 | -0.0695% (inactive) | – |

experiment: qHTS assay to test for compound auto fluorescence at 535 nm (green) in HEK293 cell free culture (AID 720682); conditions: cell-free medium, green autofluorescence 485/535 nm; series mostly up to 46 µM; activity change: at the top concentration
Procedure, shortened: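 Intrinsic compound fluorescence is measured in culture medium containing 10% FBS, with excitation at 485 nm and detection at 535 nm, referenced to fluorescein.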

| Structure (SMILES) | activity change | Potency |
| --- | --- | --- |
| CCN(CC)CCOc1ccc(-c2nc3cc(Cl)ccc3s2)cc1 | 0.0451% (inactive) | – |
| O=C(O)CCC/C=C\C[C@@H]1[C@@H](/C=C/[C@@H](O)COc2cccc(C(F)(F)F)c2)[C@H](O)C[C@@H]1O | 0.0385% (inactive) | – |
| OCC(O)COc1ccc(Cl)cc1 (centres undefined) | 0.0039% (inactive) | – |
| CC(Oc1ccccc1)C(=O)N[C@@H]1C(=O)N2[C@@H]1SC(C)(C)[C@@H]2C(=O)O (some centres undefined) | -0.0701% [at 18.6 µM, hits give high values] (inactive) | – |
| C=CCNC1=C2C[C@@H](C)C[C@H](OC)[C@H](O)[C@@H](C)/C=C(\C)[C@H](OC(N)=O)[C@@H](OC)/C=C\C=C(/C)C(=O)NC(=CC1=O)C2=O | -0.0377% (inactive) | – |
| COCC(=O)Nc1cc(Sc2ccccc2)ccc1N=C(NC(=O)OC)NC(=O)OC | -0.227% (inactive) | – |
| CCCCCCCCCCCCCCCC(=O)OC[C@@H](O)[C@H]1OC[C@H](O)[C@H]1O | -0.18% (inactive) | – |
| CCN(CC)Cc1cc(Nc2ccnc3cc(Cl)ccc23)ccc1O | -0.0111% [at 18.6 µM, hits give high values] (inactive) | – |
| C=CC[C@@H]1/C=C(\C)C[C@H](C)C[C@H](OC)[C@H]2O[C@@](O)(C(=O)C(=O)N3CCCC[C@H]3C(=O)O[C@H](/C(C)=C/[C@@H]3CC[C@@H](O)[C@H](OC)C3)[C@H](C)[C@@H](O)CC1=O)[C@H](C)C[C@@H]2OC | -0.198% (inactive) | – |
| CN(C)CCC=C1c2ccccc2C(C)(C)c2ccccc21 | -0.049% (inactive) | – |
| CN1CC(O)c2cc(N=NC(N)=O)c(O)cc21 (centres undefined) | -0.361% (inactive) | – |
| CCOC(=O)Cc1cccc(-c2cc(CCCCCCc3ccc(O[C@H]4O[C@H](COC(C)=O)[C@@H](OC(C)=O)[C@H](OC(C)=O)[C@@H]4OC(C)=O)c(-c4cccc(CC(=O)OCC)c4)c3)ccc2O[C@H]2O[C@H](COC(C)=O)[C@@H](OC(C)=O)[C@H](OC(C)=O)[C@@H]2OC(C)=O)c1 | -0.0798% (inactive) | – |
| CCCC(=O)O[C@]1(C(=O)COC(C)=O)CC[C@H]2[C@@H]3C[C@H](F)C4=CC(=O)C=C[C@]4(C)[C@@]3(F)[C@@H](O)C[C@@]21C | 0.0672% (inactive) | – |
| C=C1CC2C3CCC4=CC(=O)C=C[C@]4(C)[C@@]3(F)[C@@H](O)C[C@]2(C)[C@@]1(O)C(=O)COC(C)=O (some centres undefined) | 0.0624% (inactive) | – |
| C[C@H]1[C@@H](OC(=O)CCC(=O)O)O[C@@H]2OC3(C)CC[C@H]4[C@H](C)CC[C@@H]1[C@@]24OO3 | -0.106% (inactive) | – |
| OCCO[C@@H]1[C@@H](O)[C@H](O)[C@@H](CO)O[C@@H]1O | 0.0319% (inactive) | – |
| CN[C@@H]1[C@H](O[C@H]2[C@H](O[C@H]3[C@H](O)[C@@H](O)[C@H](N=C(N)N)[C@@H](O)[C@@H]3N=C(N)N)O[C@@H](C)[C@]2(O)C=O)O[C@@H](CO)[C@H](O)[C@H]1O | 0.0842% (inactive) | – |
| O=C(Cc1cccs1)N[C@@H]1C(=O)N2C(C(=O)[O-])=C(C[n+]3ccccc3)CS[C@H]12 | 0.437% (inactive) | – |
| Clc1cc(Cl)c(OCC#CI)cc1Cl | -0.0445% (inactive) | – |
| C[N@+]12CCCC[C@@H]1CCC(=C(c1cccs1)c1cccs1)C2 | 0.0315% (inactive) | – |

| Structure (SMILES) | activity change | Potency |
| --- | --- | --- |
| CC1(O)CCC(C(C)(C)O)CC1 (centres undefined) | -0.103% (inactive) | – |
| CC#CCC(C)[C@H](O)/C=C/[C@@H]1[C@H]2c3cccc(CCCC(=O)O)c3O[C@H]2C[C@H]1O (some centres undefined) | 0.0251% (inactive) | – |
| CCN(CC)CCCC(C)Nc1cc(/C=C/c2ccccc2Cl)nc2cc(Cl)ccc12 (centres undefined) | 0.21% (inactive) | – |
| CCCCC(=O)OCC(=O)[C@]1(O)Cc2c(O)c3c(c(O)c2[C@@H](O[C@H]2C[C@H](NC(=O)C(F)(F)F)[C@H](O)[C@H](C)O2)C1)C(=O)c1c(OC)cccc1C3=O | 1.33% (inactive) | – |
| CC1(C)S[C@@H]2[C@H](NC(=O)C3(N)CCCCC3)C(=O)N2[C@H]1C(=O)O | 0.0581% (inactive) | – |
| CC[C@]1(O)CC2CN(CCc3c([nH]c4ccccc34)[C@@](C(=O)OC)(c3cc4c(cc3OC)N(C)[C@H]3[C@@](O)(C(N)=O)[C@H](O)[C@]5(CC)C=CCN6CC[C@]43[C@@H]65)C2)C1 (some centres undefined) | 0.0426% (inactive) | – |
| CC(=O)Nc1ccc(NC(=S)NC(=O)c2ccc(C(C)(C)C)cc2)cc1 | 0.0326% (inactive) | – |
| CO[C@H]1O[C@@H]2O[C@@]3(C)CC[C@H]4[C@H](C)CC[C@@H]([C@H]1C)[C@@]24OO3 | 0.0011% (inactive) | – |
| OC(CN1CCCCC1)c1cc(-c2ccccc2)on1 (centres undefined) | -0.128% (inactive) | – |
| CC(C)(C)C1(O)CCN2CC3c4ccccc4CCc4cccc(c43)C2C1 (centres undefined) | 0.0073% (inactive) | – |
| NC[C@@H]1O[C@H](O[C@H]2[C@@H](O)[C@H](O[C@@H]3[C@@H](O)[C@H](N)C[C@H](N)[C@H]3O[C@H]3O[C@H](CO)[C@@H](O)[C@H](O)[C@H]3N)O[C@@H]2CO)[C@H](N)[C@@H](O)[C@@H]1O | 0.117% (inactive) | – |
| CN(C)c1ccc(C(=C2C=CC(=[N+](C)C)C=C2)c2c(O)c(S(=O)(=O)[O-])cc3cc(S(=O)(=O)O)ccc23)cc1 | -0.615% (inactive) | – |
| CCN(CC)CCOC(=O)c1ccc(N)cc1Cl | -0.0005% (inactive) | – |
| CCCCCCCCCCCCCCCCCC(=O)[O][Al] | 0.0631% (inactive) | – |
| CCC(C)[C@H]1O[C@]2(C=C[C@@H]1C)C[C@@H]1C[C@@H](C/C=C(\C)[C@@H](O[C@H]3C[C@H](OC)[C@@H](O[C@H]4C[C@H](OC)[C@H](NC(C)=O)[C@H](C)O4)[C@H](C)O3)[C@@H](C)/C=C/C=C3\CO[C@@H]4[C@H](O)C(C)=C[C@@H](C(=O)O1)[C@]34O)O2 (some centres undefined) | – | inactive |
| CC(C)NCC(O)COc1ccccc1-n1cccc1 (centres undefined) | -0.12% (inactive) | – |
| CC(C)(C)NC(=O)[C@H]1CC[C@H]2[C@@H]3CC=C4C=C(C(=O)O)CC[C@]4(C)[C@H]3CC[C@]12C | -0.116% (inactive) | – |
| CC1=C(/C=C/C(C)=C/C=C/C(C)=C/C=C/C=C(C)/C=C/C=C(C)/C=C/C2=C(C)C(=O)CCC2(C)C)C(C)(C)CCC1=O | 0.027% (inactive) | – |
| CCOC(=O)c1cc(-c2ccccc2)nc2ccc(C)cc12 | -0.0402% (inactive) | – |
